Source: article PMC8384837, “Expanding the binding specificity for RNA recognition by a PUF domain”

How the values were obtained:
Experiment in all cases: yeast three-hybrid, YBZ-1, SC-Leu-His + 0.5 mM 3-AT, 4 days
Settings in all cases: tags: N-Gal4 AD-HA kept; label: inside an RPR1-promoter hybrid RNA with tandem MS2 sites; ssRNA
[1] = target: PUM1 PUF domain R4-ANL (Homo sapiens, UniProt Q14671 828-1176, N971A;H972N;Q975L)
Outline: (§1)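 The interaction score is the log change in variant frequency from input to selection. Scores were computed in log2 with a pseudocount of 1 for absent variants, using Illumina sequencing of PCR-amplified repeat regions. The input came from four days on SC-Leu and the selection from four days on SC-Leu-His + 0.5 mM 3-AT. The cells were strain YBZ-1 (LexA–MS2 coat fusion, HIS3 reporter) co-expressing Pumilio-1 PUF domain libraries and matching RNA elements from a centromeric plasmid.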

[2] = target: PUM1 PUF domain R4-SPR (Homo sapiens, UniProt Q14671 828-1176, N971S;H972P;Q975R)
Outline: as §1

[3] = target: PUM1 PUF domain R4-WGS (Homo sapiens, UniProt Q14671 828-1176, N971W;H972G;Q975S)
Outline: as §1

[4] = target: PUM1 PUF domain R5-KHS (Homo sapiens, UniProt Q14671 828-1176, C1007K;R1008H;Q1011S)
Outline: as §1

[5] = target: PUM1 PUF domain R5-CGR (Homo sapiens, UniProt Q14671 828-1176, R1008G;Q1011R)
Sequence of PUM1 PUF domain R5-CGR (Q14671 828-1176 R1008G/Q1011R): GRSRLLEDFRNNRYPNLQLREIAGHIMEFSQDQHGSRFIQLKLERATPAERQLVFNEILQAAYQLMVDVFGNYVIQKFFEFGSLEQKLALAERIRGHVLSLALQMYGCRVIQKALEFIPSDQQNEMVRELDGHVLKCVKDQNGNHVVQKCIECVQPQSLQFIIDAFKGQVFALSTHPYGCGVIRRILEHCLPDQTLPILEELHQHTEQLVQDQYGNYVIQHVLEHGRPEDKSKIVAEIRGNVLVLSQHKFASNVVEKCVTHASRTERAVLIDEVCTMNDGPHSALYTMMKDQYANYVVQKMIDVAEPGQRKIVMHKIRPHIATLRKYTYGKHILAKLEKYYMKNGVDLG
Outline: as §1

[6] = target: PUM1 PUF domain R5-NPR (Homo sapiens, UniProt Q14671 828-1176, C1007N;R1008P;Q1011R)
Outline: as §1

[7] = target: PUM1 PUF domain R8-FFK (Homo sapiens, UniProt Q14671 828-1176, N1122F;Y1123F;Q1126K)
Sequence of PUM1 PUF domain R8-FFK (Q14671 828-1176 N1122F/Y1123F/Q1126K): as the sequence (Q14671 828-1176 R1008G/Q1011R) above, with G181R, R184Q, N295F, Y296F, Q299K counted along it
Outline: as §1

[8] = target: PUM1 PUF domain R4-AQY (Homo sapiens, UniProt Q14671 828-1176, N971A;H972Q;Q975Y)
Outline: as §1

[9] = target: PUM1 PUF domain R4-AYP (Homo sapiens, UniProt Q14671 828-1176, N971A;H972Y;Q975P)
Outline: as §1

[10] = target: PUM1 PUF domain R7-LST (Homo sapiens, UniProt Q14671 828-1176, S1079L;N1080S;E1083T)
Sequence of PUM1 PUF domain R7-LST (Q14671 828-1176 S1079L/N1080S/E1083T): as the sequence (Q14671 828-1176 R1008G/Q1011R) above, with G181R, R184Q, S252L, N253S, E256T counted along it
Outline: as §1

GGCUAGAACUAGUGGAUCCCCCGGCGCCCGGCGGCUCGAGCCCGGGUAAGUGUAUAUAGUCUGCAUGCCGCCGGGCGCCAUGCCUGCAGGUCGACUCUAGAAAACAUG
binding signal [1]: 2.71 log2 enrichment (interaction score)
binding signal [2]: 3.12 log2 enrichment (interaction score)
binding signal [3]: 5.21 log2 enrichment (interaction score)

GGCUAGAACUAGUGGAUCCCCCGGCGCCCGGCGGCUCGAGCCCGGGUAAGUGUACAUAGUCUGCAUGCCGCCGGGCGCCAUGCCUGCAGGUCGACUCUAGAAAACAUG
binding signal [1]: 1.38 log2 enrichment (interaction score)
binding signal [2]: 2.73 log2 enrichment (interaction score)
binding signal [3]: 2.86 log2 enrichment (interaction score)

GGCUAGAACUAGUGGAUCCCCCGGCGCCCGGCGGCUCGAGCCCGGGUAAGUGUCAAUAGUCUGCAUGCCGCCGGGCGCCAUGCCUGCAGGUCGACUCUAGAAAACAUG
binding signal [4]: 4.98 log2 enrichment (interaction score)
binding signal [5]: 4.13 log2 enrichment (interaction score)
binding signal [6]: 4.07 log2 enrichment (interaction score)

GGCUAGAACUAGUGGAUCCCCCGGCGCCCGGCGGCUCGAGCCCGGGUAAGUGUGAAUAGUCUGCAUGCCGCCGGGCGCCAUGCCUGCAGGUCGACUCUAGAAAACAUG
binding signal [4]: 2.1 log2 enrichment (interaction score)

GGCUAGAACUAGUGGAUCCCCCGGCGCCCGGCGGCUCGAGCCCGGGUAAGCGUAAAUAGUCUGCAUGCCGCCGGGCGCCAUGCCUGCAGGUCGACUCUAGAAAACAUG
binding signal [7]: 3.27 log2 enrichment (interaction score)

GGCUAGAACUAGUGGAUCCCCCGGCGCCCGGCGGCUCGAGCCCGGGUAAGUGUUAAUAGUCUGCAUGCCGCCGGGCGCCAUGCCUGCAGGUCGACUCUAGAAAACAUG
binding signal [4]: 6.04 log2 enrichment (interaction score)
binding signal [6]: 4.1 log2 enrichment (interaction score)

GGCUAGAACUAGUGGAUCCCCCGGCGCCCGGCGGCUCGAGCCCGGGUAAGUGUAAAUAGUCUGCAUGCCGCCGGGCGCCAUGCCUGCAGGUCGACUCUAGAAAACAUG
binding signal [4]: 2.33 log2 enrichment (interaction score)
binding signal [8]: 3.35 log2 enrichment (interaction score)
binding signal [9]: 7.85 log2 enrichment (interaction score)
binding signal [3]: 3.11 log2 enrichment (interaction score)

GGCUAGAACUAGUGGAUCCCCCGGCGCCCGGCGGCUCGAGCCCGGGUAAGUUUAAAUAGUCUGCAUGCCGCCGGGCGCCAUGCCUGCAGGUCGACUCUAGAAAACAUG
binding signal [10]: 3.64 log2 enrichment (interaction score)
